According to the supplement of paper PMC6992640:
± gives the standard deviation of the averaged measurements.

Legend:
Experiment in all cases: cell viability (% of vehicle); higher = less cytotoxic
Settings in all cases: 10 µM; 72 h
[1] = tested on: HCI01 (cells of a triple-negative basal-like breast cancer xenograft)
[2] = tested on: HCI03 (cells of an ER-positive luminal breast cancer xenograft)
[3] = tested on: HCI09 (cells of a triple-negative luminal androgen receptor type breast cancer xenograft)
[4] = tested on: HCI11 (cells of an ER-positive luminal breast cancer xenograft)
[5] = tested on: HCI13 (cells of an ER-positive luminal breast cancer xenograft)
[6] = tested on: HCI16 (cells of a triple-negative basal-like breast cancer xenograft)
[7] = tested on: UCD52 (cells of a triple-negative basal-like breast cancer xenograft)
[8] = tested on: WHIM2 (cells of a triple-negative basal-like breast cancer xenograft)
[9] = tested on: WHIM30 (cells of a triple-negative basal-like breast cancer xenograft)
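Note: PDX cells carrying CMV promoter-driven luciferase, viability read as total photon flux per second by IVIS imaging following D-luciferin, vehicle control 0.1% DMSO.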

| Compound | cell viability [1] | cell viability [2] | cell viability [3] | cell viability [4] | cell viability [5] | cell viability [6] | cell viability [7] | cell viability [8] | cell viability [9] |
| --- | --- | --- | --- | --- | --- | --- | --- | --- | --- |
| COc1cc2c(c(OC)c1OC)-c1ccc(OC)c(=O)cc1C(NC(C)=O)CC2 (stereo not given) [Colchicine] | 141 ± 19 | 109 | 120 ± 4.5 | 102 | 44.3 ± 2.3 | 108 | 146 ± 28 | 96 ± 9 | 145 ± 7.8 |
| CCNCC.O=S(=O)(O)c1cc(O)ccc1O [Ethamsylate] | 162 ± 90 | 124 | 99.4 ± 7 | 98 | 97.8 ± 10 | 126 | 109 ± 13 | 92.2 ± 12 | 103 ± 4.7 |
| Cl.NCC1(CC(=O)O)CCCCC1 [Gabapentin HCl] | 142 ± 42 | 121 | 94.2 ± 3.2 | 90.2 | 109 ± 14 | 120 | 80.45 ± 0.75 | 85.7 ± 7.6 | 115.5 ± 0.43 |
| C#CC1(O)C=CC2C3CCC4=CC(=O)CCC4C3CCC21CC (stereo not given) [Gestodene] | – | 149 | 97.4 ± 20 | 122 | 179 ± 25 | 184 | 143.1 ± 1.4 | 106 ± 5 | – |
| CCC1(c2cccc(O)c2)CCCCN(C)C1.Cl (stereo not given) [Meptazinol HCl] | 69.9 ± 42 | 141 | 98.1 ± 10 | 94 | 111 ± 5 | 112 | 85.7 ± 6 | 91.8 ± 33 | 181.3 ± 0.74 |
| O=P1(NCCCl)OCCCN1CCCl (stereo not given) [Ifosfamide] | 106 ± 14 | 107 | 96.28 ± 0.62 | 84.8 | 153 ± 11 | 74.4 | 104.1 ± 0.65 | 95.7 ± 26 | 109 ± 2.2 |
| CNC1CC(N)C(O)C(OC2OC(CO)C(O)C3OC4(OC(C(N)CO)C(O)C(O)C4O)OC23)C1O (stereo not given) [Hygromycin B] | 66.3 ± 21 | 70.2 | 122 ± 75 | 110 | 114.5 ± 1.1 | 94.3 | 87.4 ± 22 | 97.2 ± 1.2 | 88.3 ± 23 |
| CCN(C)C(=O)Oc1cccc(C(C)N(C)C)c1.O=C(O)C(O)C(O)C(=O)O (stereo not given) [Rivastigmine Tartrate] | 115.8 ± 0.12 | 116 | 127 ± 62 | 119 | 133 ± 51 | 151 | 111 ± 15 | 91.8 ± 31 | 131 ± 13 |
| CCOC(=O)c1cncn1C(C)c1ccccc1 (stereo not given) [Etomidate] | 114 ± 2.7 | 89.8 | 96.6 ± 3.1 | 90.1 | 103 ± 14 | 77.5 | 88.6 ± 2.2 | 81.8 ± 20 | 117 ± 6.2 |
| c1ccc2c(c1)sc1ccccc12 [Dibenzothiophene] | 137 ± 39 | 105 | 87.3 ± 1.6 | 103 | 85 ± 12 | 123 | 115 ± 14 | 117 ± 11 | 98.7 ± 1 |
| N#Cc1ccccc1-c1cc(-c2ccccn2)cn(-c2ccccc2)c1=O [Perampanel] | 102 ± 10 | 89.9 | 85.1 ± 33 | 94 | 83.3 ± 4.5 | 70.4 | 79.2 ± 12 | 89.14 ± 0.86 | 97 ± 4.1 |
| O=c1[nH]c2ccccc2n1CCCN1CCC(n2c(=O)[nH]c3cc(Cl)ccc32)CC1 [Domperidone] | 195 ± 80 | 103 | 113 ± 65 | 84.9 | – | – | 128 ± 5.5 | 83.8 ± 4.6 | 176 ± 9.8 |
| CCOC(=O)c1cncn1C(C)c1ccccc1.Cl (stereo not given) [Etomidate hydrochloride] | 137 ± 30 | 155 | 125 ± 37 | 117 | – | 117 | 97.3 ± 9.7 | 145 ± 30 | 76.4 ± 5.3 |
| CC(C)OC(=O)[C@H](C)N[P@](=O)(CO[C@H](C)Cn1cnc2c(N)ncnc21)Oc1ccccc1 | 97.2 ± 1.3 | 109 | 87.9 ± 11 | 112 | 65.7 ± 8 | 183 | 103.7 ± 0.83 | 117.1 ± 0.62 | 144 ± 8.2 |
| Oc1cc(Cl)ccc1Oc1ccc(Cl)cc1Cl [Triclosan] | 73.5 ± 14 | 109 | 41.7 ± 24 | 71.7 | 66.4 ± 20 | 137 | 97.1 ± 9.6 | 49.5 ± 1.1 | 109.3 ± 1 |
| N/C(N)=N\N.Cl [Aminoguanidine hydrochloride] | 100 ± 16 | 105 | 95.2 ± 6.9 | 64 | 90 ± 2.4 | 118 | 99.6 ± 9.3 | 95.1 ± 21 | 53.4 ± 6.4 |
| CCC(C(N)=O)N1CCCC1=O (stereo not given) [Levetiracetam] | 141 ± 6.8 | 166 | 116 ± 17 | 98 | 107 ± 14 | 120 | 126 ± 17 | 91.7 ± 10 | 143 ± 4.9 |
| COc1cc2c(cc1OC)C13CCN4CC5=CCOC6CC(=O)N2C1C6C5CC43 (stereo not given) [Brucine] | 90.3 ± 9.9 | 132 | 98.2 ± 29 | 94.5 | 106 ± 11 | 100 | 106 ± 1.5 | 83.5 ± 22 | 96.6 ± 4.8 |
| C=CCC1(O)CCC2C3CCC4=CC(=O)CCC4=C3C=CC21C (stereo not given) [Altrenogest] | 172 ± 56 | 125 | 65.5 ± 13 | 78.7 | 137 ± 7.6 | 150 | 83.1 ± 6.5 | 107 ± 12 | 141 ± 8.9 |
| CC(=Cc1csc(C)n1)C1CC2OC2(C)CCCC(C)C(O)C(C)C(=O)C(C)(C)C(O)CC(=O)O1 (stereo not given) [Epothilone B (EPO906, Patupilone)] | 154 ± 16 | 119 | 91.4 ± 4.8 | 99.2 | 111 ± 2.6 | – | 78.2 ± 9.1 | 75.9 ± 13 | 137 ± 13 |
| CC12CCC3C(CC=C4CC(O)CCC43C)C1CCC2=O (stereo not given) [Dehydroepiandrosterone (DHEA)] | 124 ± 8.8 | 107 | 87 ± 21 | 112 | 111 ± 12 | 102 | 98.2 ± 9.5 | 93.3 ± 20 | 111 ± 4 |
| Cc1ccc(-n2nccn2)c(C(=O)N2CCN(c3nc4cc(Cl)ccc4o3)CCC2C)c1 (stereo not given) | 136 ± 9.6 | 88 | 39.5 ± 27 | 93.5 | 101 ± 34 | 101 | 91.9 ± 10 | 118 ± 22 | 136 ± 3.4 |
| NCC1(CC(=O)O)CCCCC1 [Gabapentin] | 96.8 ± 7.7 | 119 | 97.8 ± 9.5 | 104 | 88.1 ± 2.5 | 76 | 77.8 ± 0.82 | 88.1 ± 8.3 | 76.9 ± 11 |
| C[N+]1(C)[C@@H]2C[C@@H](OC(=O)C(CO)c3ccccc3)C[C@H]1[C@@H]1O[C@@H]12.[Br-] (stereo not given in full) [Methscopolamine] | 106 ± 8.5 | 128 | 107 ± 9.7 | 93.2 | – | 97.9 | 80.6 ± 12 | 87.7 ± 8 | 138.9 ± 0.7 |
| CC(=O)OC1CC2CCC3C(CCC4(C)C3CC([N+]3(C)CCCCC3)C4OC(C)=O)C2(C)CC1[N+]1(C)CCCCC1.[Br-].[Br-] (stereo not given) [Pancuronium dibromide] | 99.4 ± 8.2 | 106 | 105 ± 2.1 | 93.3 | – | 95.5 | 79.4 ± 3.5 | 94.3 ± 4.8 | 103 ± 4.2 |
| O=S(=O)(F)Cc1ccccc1 | 131 ± 25 | 127 | 89.27 ± 0.7 | 92.5 | 87.2 ± 19 | 100 | 106.1 ± 0.78 | 104 ± 31 | 111 ± 22 |
| Br.CN1C2CC(OC(=O)C(CO)c3ccccc3)CC1C1OC12 (stereo not given) [Scopolamine hydrobromide] | 108 ± 3.9 | 120 | 91.5 ± 17 | 104 | 83.67 ± 0.26 | 127 | 90.98 ± 0.47 | 122 ± 1.4 | 133.3 ± 1.1 |
